The nature of assay [1]: qHTS assay to identify small molecule agonists of the vitamin D receptor (VDR) signaling pathway - cell viability counter screen (AID 743224; active means well fitted curve in the direction sought with a large enough effect in the repeat runs; an effect the other way counts as inactive or inconclusive; further: series mostly up to about 63 µM; on the % scale 0 is the no-effect control and ±100 the full control effect; nearly all actives have a fitted effect of over 50% in size). The essentials: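 VDR-bla cell line, quantitative HTS format; 16 h compound incubation (37C, 5% CO2); ATP-based CellTiter-Glo luminescence measured in the reporter assay wells.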
(In general: qHTS replaces the single test concentration by a dilution series.)

A short description of assay [2]: qHTS assay to identify small molecule antagonists of the vitamin D receptor (VDR) signaling pathway - cell viability counter screen (AID 743225; active means well fitted curve in the direction sought with a large enough effect in the repeat runs; an effect the other way counts as inactive or inconclusive; further: on the % scale 0 is the no-effect control and ±100 the full control effect; nearly all actives have a fitted effect of over 50% in size). The method, boiled down:
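VDR-bla HEK 293T cells, 4 h pre-incubation at 37C, then compound plus 1-alpha,25-dihydroxyvitamin D3 (3 nM final) for 16 h. After the beta-lactamase FRET read, CellTiter-Glo was added to the same wells; luminescence after 30 min at room temperature.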

Assay [3] can be described thus: qHTS assay to identify small molecule agonists of the NFkB signaling pathway (AID 1159509; active means well fitted curve in the direction sought with a large enough effect in the signal ratio in the repeat runs, not every such curve was filed as active; the % refers to the signal ratio; further: series mostly up to about 61 µM; on the % scale 0 is the no-effect control and ±100 the full control effect). The essentials: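 After overnight attachment, reporter cells received test compounds, DMSO or positive controls and were incubated 5 hr at 37 C. FRET substrate was then added for 1.5 hr at room temperature before dual-emission fluorescence reading.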
Assay [4] can be described thus: qHTS assay to identify small molecule agonists of the NFkB signaling pathway - cell viability counter screen (AID 1159515). Further: series mostly up to about 61 µM; on the % scale 0 is the no-effect control and ±100 the full control effect; nearly all actives have a fitted effect of over 55% in size. The method, boiled down: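 Viability in NFkB-bla ME-180 cells was measured by CellTiter-Glo luminescence, 30 min room temperature, in wells already treated 5 hr with compounds and read for reporter FRET.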
A short description of assay [5]: qHTS assay to identify small molecule agonists of the endoplasmic reticulum stress response signaling pathway (AID 1159516; active means well fitted activation curve with a large enough effect in the signal ratio in the repeat runs, not every such curve was filed as active; the % refers to the signal ratio; further: on the % scale 0 is the no-effect control and ±100 the full control effect). The method, boiled down:
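ER stress element reporter (bla) in HeLa. 1,500 cells/well, overnight attachment; 5 hr compound; 2 hr RT substrate; dual-emission fluorescence.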

The nature of assay [6]: qHTS assay to identify small molecule agonists of the endoplasmic reticulum stress response signaling pathway - cell viability counter screen (AID 1159517).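 Further: HeLa cells carrying an ER stress response element beta-lactamase reporter; series mostly up to about 61 µM; on the % scale 0 is the no-effect control and ±100 the full control effect; nearly all actives have a fitted effect of over 50% in size.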 The method, boiled down: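 Counter-screen wells were identical to the reporter wells. Cells were plated at 1,500 per well and dosed for 5 hr, then read for luminescence 30 min after CellTiter-Glo addition.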
A short description of assay [7]: qHTS assay to identify small molecule antagonists of the retinoid-related orphan receptor gamma (ROR-gamma) signaling pathway - cell viability counter screen (AID 1159520; active means well fitted curve in the direction sought with a large enough effect in the repeat runs; an effect the other way counts as inactive or inconclusive; further: nearly all actives have a fitted effect of over 50% in size; further: potency means the concentration at half of the fitted maximal effect). The method, boiled down: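 Tet-on ROR gamma CHO cells were given compounds for 2 hr, then doxycycline hyclate at 1 uM final, and incubated 16 hr at 37 C. Viability was measured as ATP content by CellTiter-Glo luminescence.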

Assay [8] deals with Nuclear receptor ROR-gamma (Homo sapiens) (UniProt P51449). As to the kind of experiment: qHTS assay to identify small molecule antagonists of the retinoid-related orphan receptor gamma (ROR-gamma) signaling pathway (AID 1159521; active means well fitted curve in the direction sought with a large enough effect in the repeat runs; an effect the other way counts as inactive or inconclusive; further: nearly all actives have a fitted effect of over 50% in size; further: potency means the concentration at half of the fitted maximal effect). The essentials: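 Tet-on RORγ CHO cells carrying a ROR response element–luciferase reporter were pretreated with compounds for 2 h, then induced with 1 uM (final) doxycycline hyclate for 16 h at 37 C. Antagonism was read as decreased ONE-Glo luminescence.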

A short description of assay [9]: qHTS assay to identify small molecule agonists of the AP-1 signaling pathway - cell viability counter screen (AID 1159525). Further: nearly all actives have a fitted effect of over 55% in size. Further: potency means the concentration at half of the fitted maximal effect. The method, boiled down:
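AP-1-bla ME-180 cells in Opti-MEM with 0.5% dialyzed FBS, compound exposure 5 h at 37 C in 15-point titration. Viability read in the same wells as ATP content by CellTiter-Glo luminescence, normalised to tetra-n-octylammonium bromide and DMSO controls.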

Assay [10] is described as follows: qHTS assay to identify small molecule agonists of the AP-1 signaling pathway (AID 1159526). Further: on the % scale 0 is the no-effect control and ±100 the full control effect.

Where “and” joins values, the source holds several entries; their conditions need not be identical. Identical values can stand only once. Inconclusive results are not listed. A structure can be active in one record and inactive in another. Calls of active or inactive are those of the source. Unless noted, the call rests on the fitted dose curve.

For `O=c1[nH]nnc2ccccc12`, the Potency result in assay [1], in [7], in assay [8] and in [9] was “inactive” in each case. Moreover, the molecule was called inactive in assay [2], in assay [3], in assay [4], in assay [5], in [6] and in assay [10].

As for `O=C(CC(C(=O)OC1CCCCC1)S(=O)(=O)O)OC1CCCCC1` (stereo not drawn), the Potency result in [1], in assay [8] and in assay [9] was “inactive” throughout. Moreover, the outcome in assay [2], in [3], in [4], in [5], in [6] and in assay [10] was inactive. For the same molecule, the Potency entry in assay [7] is “inactive and 53.8 µM (active)”.

With `COc1ccc(Cl)cc1C(=O)NCCc1ccc(S(=O)(=O)NC(=O)NC2CCCCC2)cc1`, the Potency entry in [1], in assay [7], in [8] and in [9] was “inactive” each time. Further, the molecule was classed as inactive in assay [2], in [3], in assay [4], in assay [5], in assay [6] and in assay [10].

In the case of `C=C(C)C(=O)OCCOCCOCCOC(=O)C(=C)C`, the Potency entry in assay [1], in [7], in [8] and in assay [9] was “inactive” each time. The molecule was classed as inactive in assay [2], in [3], in [4], in assay [5], in assay [6] and in assay [10].

On to `C[C@H]1C[C@H]2[C@@H]3CCC4=CC(=O)C=C[C@]4(C)[C@@]3(F)[C@@H](O)C[C@]2(C)[C@@]1(O)C(=O)CO`, for which the result in [3], in [4], in assay [5], in assay [6] and in assay [10] was inactive. For the same molecule, the Potency result in assay [7], in assay [8] and in [9] was “inactive” in each case.

In the case of `CCCCCC(N)=O`, the Potency result in assay [1], in assay [7], in assay [8] and in assay [9] was “inactive” in each case. The outcome in [2], in assay [3], in assay [4], in assay [5], in assay [6] and in assay [10] was inactive.

Regarding `Cc1cc(C)c(C)cc1C`, the Potency result in assay [1], in assay [7], in assay [8] and in assay [9] was “inactive” throughout. For the same molecule, the molecule was classed as inactive in [2], in assay [3], in [4], in [5], in [6] and in assay [10].

With `OC[C@H]1O[C@@](CO)(O[C@H]2O[C@H](CO)[C@@H](O)[C@H](O)[C@H]2O)[C@@H](O)[C@@H]1O`, the Potency entry in [1], in assay [7], in [8] and in assay [9] was “inactive” each time. Besides, the molecule was called inactive in [2], in assay [3], in assay [4], in assay [5], in [6] and in assay [10].

Take `Cc1cccc(O)c1`: the Potency result in [1], in [7], in [8] and in [9] was “inactive” in each case. Moreover, the outcome in assay [2], in assay [3], in assay [4], in [5], in assay [6] and in [10] was inactive.

As to `CC[C@H](C)C(=O)O[C@H]1C[C@@H](C)C=C2C=C[C@H](C)[C@H](CC[C@@H]3C[C@@H](O)CC(=O)O3)[C@H]21`, the Potency result in assay [1] is “inactive”. Also, the result in assay [2], in assay [3], in assay [4], in assay [5], in [6] and in assay [10] was inactive. The Potency was 27.7 µM (active) in [7]; 982 nM (active) and 1.21 µM (active) in assay [8]; 55.7 µM (active) and inactive in assay [9].

`COc1ccc2cc([C@H](C)C(=O)O)ccc2c1`: the Potency entry in assay [1], in assay [7], in [8] and in [9] was “inactive” throughout. Besides, the outcome in [2], in assay [3], in [4], in assay [5], in [6] and in assay [10] was inactive.

Take `COS(C)(=O)=O`: the Potency entry in assay [1], in assay [7], in [8] and in assay [9] was “inactive” in each case. For the same molecule, the call in [2], in [3], in assay [4], in assay [5], in assay [6] and in [10] was inactive.

For the molecule `O=[N+]([O-])c1ccc(/C=C/c2ccc([N+](=O)[O-])cc2S(=O)(=O)O)c(S(=O)(=O)O)c1`, the Potency entry in [1], in assay [7], in assay [8] and in assay [9] was “inactive” throughout. The molecule was classed as inactive in assay [2], in assay [3], in [4], in assay [5], in assay [6] and in assay [10].

With `CCCC(C)=O`, the Potency entry in [1], in assay [7], in assay [8] and in [9] was “inactive” throughout. Further, the molecule was called inactive in assay [2], in assay [3], in assay [4], in assay [5], in assay [6] and in assay [10].

As to `O=C(O)c1cc(O)c(O)c(O)c1`, the Potency entry in assay [1], in assay [7], in assay [8] and in assay [9] was “inactive” each time. Moreover, the call in assay [2], in assay [3], in assay [4], in assay [5], in assay [6] and in assay [10] was inactive.

`CSCCC=O`: the Potency result in assay [1], in assay [7], in assay [8] and in assay [9] was “inactive” each time. For the same molecule, the call in assay [2], in [3], in assay [4], in assay [5], in assay [6] and in [10] was inactive.

Consider `C=C(C)C(=O)O[C@H]1C[C@@H]2CC[C@@]1(C)C2(C)C`, for which the Potency entry in assay [1] and in assay [7] was “inactive” in each case. Moreover, the outcome in assay [2], in assay [3], in [4], in assay [5], in assay [6] and in assay [10] was inactive. In addition, the Potency in [8] is 963 nM (active) and inactive; in assay [9] it was 4.87 µM (active) and inactive.

For the molecule `CCCCC(CC)CO` (stereo not drawn), the Potency entry in assay [1], in [7], in assay [8] and in assay [9] was “inactive” in each case. Moreover, the call in assay [2], in assay [3], in assay [4], in [5], in [6] and in [10] was inactive.

As for `C[C@H]1C[C@@H]2[C@H]([C@@H](O)C[C@@]3(C)[C@H]2CC[C@]3(O)C(=O)CO)[C@@]2(C)C=CC(=O)C=C12`, the Potency entry in [1], in assay [7], in [8] and in assay [9] was “inactive” each time. In addition, the call in [2], in [3], in assay [4], in assay [5], in [6] and in assay [10] was inactive.

As to `Fc1ccc(Br)cc1`, the Potency entry in [1], in assay [7], in [8] and in [9] was “inactive” throughout. Moreover, the result in [2], in assay [3], in [4], in assay [5], in [6] and in [10] was inactive.

With `CCCCCCCCCC`, the Potency result in assay [1], in [7], in assay [8] and in [9] was “inactive” in each case. Moreover, the call in [2], in [3], in assay [4], in assay [5], in [6] and in assay [10] was inactive.

Take `CCCCCCCC(=O)OC`: the Potency result in assay [1], in assay [7], in [8] and in assay [9] was “inactive” each time. Further, the result in [2], in assay [3], in assay [4], in assay [5], in assay [6] and in assay [10] was inactive.

For `CC(O)COCC(C)O` (stereo not drawn), the Potency entry in assay [1], in [7], in assay [8] and in assay [9] was “inactive” in each case. Besides, the molecule was classed as inactive in assay [2], in [3], in [4], in assay [5], in assay [6] and in assay [10].

For the molecule `NNc1nncc2ccccc12`, the Potency entry in assay [1], in assay [7], in assay [8] and in assay [9] was “inactive” each time. Moreover, the molecule was classed as inactive in [2], in assay [3], in assay [4], in assay [5] and in assay [6]. In [10], the activation is -4.28% [at 15.8 µM] (inactive).

In the case of `CCc1cccc(C)c1N`, the Potency entry in assay [1], in assay [7], in [8] and in assay [9] was “inactive” each time. The outcome in assay [2], in assay [3], in [4], in assay [5], in assay [6] and in [10] was inactive.

These data come from PubChem BioAssay (Tox21).
